Inhibition data for 108 compounds are collected here from PubChem BioAssay AID651664 (NMMLSC, 2012).

Among all 1,800 compounds or so, fewer than 10 were called active. The list is a sample of the results. Unmarked numbers belong to inactive results.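 How the source made its calls: active means inhibition of granule release above a set limit; inactive means the rest.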

This assay is described as follows: LAMP-1 surface externalization blockers in TALL-104 cells – cell-based, flow cytometry, validation set (AID 651664). The note with it: TALL-104 LAMP-1 externalization, at 15.2 µM, stronger effect = higher value, stimulated with thapsigargin and PMA.
Consider `CCOC(=O)c1ccc(N2C(=O)CC(C3CCCO3)C2=O)cc1` (stereo not drawn), for which the inhibition is 3.6%.
Consider `CC(C)c1ccc(NS(=O)(=O)c2ccc3[nH]cc(C(=O)N4CCC(C(N)=O)CC4)c(=O)c3c2)cc1`, for which the inhibition was -0.7%.
As for `O=C(NCc1ccc2c(c1)OCO2)c1cccc(F)c1`, the figure is 6.2%; as for `Cc1ccc(C(=O)C2(C)C3c4cc(Br)ccc4OC(=O)C32C(=O)c2ccco2)cc1` (stereo not drawn), 93.2% (active); as for `CCOC(=O)c1c(C(C)(C)C)oc2ccc(O)cc12`, 1.3%.
As for `CCC(CC)NC(=O)c1cc2c(C)nn(Cc3ccccc3Cl)c2s1`, the figure is -0.5%.
As for `CCC(C)N=CC1=C(O)CC(c2ccccc2)CC1=O` (stereo not drawn), the figure is -2.1%.
For `COc1cccc(OC)c1C(=O)Nc1cc(C)on1`, the inhibition is -2.4%.
Take `COc1ccc(NC(=O)CSc2c(C)nn(-c3nnc(C)c(=O)[nH]3)c2C)cc1`: the inhibition is 0.5%.
With `Nc1ncnc2nc(SCc3ccc(Cl)cc3Cl)[nH]c12` the figure was 6.3%.
With `CC1=NC(=O)C(N=Nc2ccccc2)N1c1ccccc1` (stereo not drawn) the figure was -2.8%; with `OCCN=c1cc(-c2ccccc2)oc2ccc(Cl)cc12`, 3.5%; with `COCCCn1c(-c2ccccc2Cl)n[nH]c1=S`, 4.6%.
Take `Cc1cc(C(=O)CSc2nc3ccc(Cl)cc3[nH]2)c(C)n1CC1CCCO1` (stereo not drawn): the inhibition was 1.6%.
`Cc1oc2nc(SCCCC(=O)NCCO)nc(N)c2c1C`: the inhibition is 2.7%.
As for `N#Cc1c(-c2ccccc2)nc(-c2ccccc2)nc1N1CCOCC1`, the figure is -0.6%; as for `S=c1[nH]nc(-c2ccccc2Cl)n1CC1CCCO1` (stereo not drawn), -1.9%; as for `COc1cc(N)cc(NC(=O)c2ccncc2)c1`, -0.4%.
With `O=C1c2ccccc2NC(c2cnc3ccccc3n2)N1O` (stereo not drawn) the figure was -0.6%; with `O=C(c1ccccc1)N(CCN1CCOCC1)C1(C(=O)Nc2ccccc2)CCCCC1`, 5.2%.
As for `COC(=O)c1ccccc1NC(=O)c1ccc(COc2ccc(C)c(C)c2)o1`, the figure is -0.1%.
Take `O=c1[nH]c2c(s1)C(c1ccccc1)C1C3CCC(C3)C1S2` (stereo not drawn): the inhibition is 0.8%.
With `N#CC1=C(N)N(c2ccc(Oc3ccccc3)cc2)C(=O)C1` the figure was 1.8%; with `CC(=O)COc1ncn(-c2ccccc2)n1`, 0.2%; with `CCOC(=O)c1sc2nc(CC(=O)OC)nc(NCCN3CCOCC3)c2c1C`, -2.4%.
As for `COc1cc(CC(=O)OCC(=O)c2ccc3c(c2)OCCO3)cc(OC)c1OC`, the figure is 0.6%; as for `CC(=O)C(C)Oc1ncn(-c2ccccc2)n1` (stereo not drawn), -3%; as for `Cc1ccc(-n2nc(C)c3cc(C(=O)O)sc32)cc1`, 5.6%.
As for `O=C(NCc1nc2ccccc2[nH]1)c1cc2ccccc2oc1=O`, the figure is 6.1%; as for `Cc1cc(C)c(S(=O)(=O)NCc2cn3c(C)csc3n2)c(C)c1`, -4.5%; as for `c1ccc2nc(-c3nc4ccccc4[nH]3)ccc2c1`, 0.9%.
`COCCCNC(=O)C1CCC(=O)N1Cc1ccccc1Cl` (stereo not drawn): the inhibition was 0.7%.
As for `Cc1nc2c(=O)oc3ccccc3c2n1-c1ccccc1`, the figure is -0.5%; as for `CCN(CC)C(=O)CSc1ncnc2c1nnn2-c1ccc(OC)cc1`, -0.1%; as for `Cn1c(Cl)c(C(=O)Nc2ccccc2)c2ccccc21`, -1.3%.
On to `COc1ccc(C(CNC(=O)c2ccc(N3CCCC3=O)cc2)N(C)C)cc1` (stereo not drawn), for which the inhibition was -2%.
As for `CCCCN(CCCC)CP(=O)(c1ccccc1)c1ccccc1`, the figure is 0%.
With `CCOc1ccccc1NC(=O)c1ccc(S(=O)(=O)N2CCOCC2)cc1` the figure was -1.3%; with `CCNc1nc(NCC)nc(OCCOC(=O)COc2ccc(Cl)cc2Cl)n1`, -2.4%; with `CN(C)c1ccc(-c2nnc(-c3ccc(S(=O)(=O)C(F)F)cc3)o2)cc1`, -2%.
With `CSCC[C@H](NC(=O)NCCC1=CCCCC1)C(=O)O` the figure was 1.1%; with `Fc1ccccc1/C=N/Nc1nn[nH]n1`, -1.6%.
Consider `COc1ccc(-c2cn[nH]c2N)cc1OC`, for which the inhibition was 2.5%.
Regarding `Cc1occc1C(=O)NC(C)CCc1ccccc1` (stereo not drawn), the inhibition was 6.4%.
With `Clc1ccc(/C=N/NC(=Nc2ccccc2)c2ccccn2)c(Cl)c1` the figure was 1.5%; with `CCOC(=O)C(C)On1c(-c2ccccc2)nc2ccc([N+](=O)[O-])cc21` (stereo not drawn), 4.1%.
As for `CC1CCN(S(=O)(=O)c2ccc(F)c(C(=O)O)c2)CC1`, the figure is 3.9%; as for `COc1ccc(-c2sc(NC(=O)c3ccc(C)cc3)nc2-c2ccc([N+](=O)[O-])cc2)cc1`, 0.2%; as for `O=C(Oc1ccccc1)N1CCN(c2ccc(F)cc2)CC1`, 6.6%.
As for `Cc1snc(S(=O)(=O)/C(C#N)=N/Nc2cccc(C(F)(F)F)c2)c1C#N`, the figure is 5.6%; as for `CCOC(=O)C1CCN(C(=O)CN(c2cc(OC)ccc2OC)S(=O)(=O)c2ccccc2)CC1`, -2.6%.
Take `CCOC1(OCC)N=C(N)C2(C#N)C(c3cccc(C)c3)C12C#N` (stereo not drawn): the inhibition is -0.4%.
Turning to `N/C(=N\OC(=O)CCCN1C(=O)c2ccccc2C1=O)c1ccc(Br)cc1`, the inhibition is -3.6%.
With `CSc1nc(-c2ccc(Cl)cc2)nn1C(=O)c1ccco1` the figure was 7%; with `CC(C)(C)NC(=O)C(=O)N/N=C/c1ccc(Br)cc1`, -2.4%.
As for `COc1ccc(S(=O)(=O)N(C)CC(=O)Nc2ccccc2C(F)(F)F)cc1OC`, the figure is -1.6%; as for `CC(=O)c1ccc(N2CCN(CCC#N)CC2)c(F)c1`, 8.2%.
As for `O=C(CSc1nnc(CNc2ccc(F)cc2)n1-c1ccccc1)N1CCOCC1`, the figure is -4.6%; as for `O=C(c1ccc(S(=O)(=O)N2CCCCCC2)cc1)N1CCC(CN2C(=O)c3cccc4cccc(c34)C2=O)CC1`, 0.6%.
Consider `C/C(=N/OC(=O)c1ccc(F)cc1)c1ccc(C)cc1`, for which the inhibition was 0.7%.
With `Cc1ccc(-c2nc(N)c3c(-c4ccc(C)cc4)nn(C(C)(C)C)c3n2)cc1` the figure was 0%; with `Clc1ccc(CON/C=N/c2ncnc3sccc23)cc1`, -1.5%.
As for `CCCCSC(=S)N(C)C1CCS(=O)(=O)C1` (stereo not drawn), the figure is -0.4%.
With `Cc1ccc(NC(=O)c2cc(S(=O)(=O)Nc3ccc(C)cc3)cs2)cc1` the figure was 0.6%; with `N/C(=N\OC(=O)c1ccc(Cl)cc1Cl)c1ccc(Cl)cc1`, 5.2%; with `Cc1ccc2c(c1Br)/C(=N/N1C(=O)c3ccccc3C1=O)C(=O)N2`, -3.6%.
Consider `CCCCOCCCNC(=O)N[C@H](C(=O)OC)C(C)C`, for which the inhibition is -2.9%.
As for `O=C(COc1ccccc1O)N1CCN(C(=O)c2ccco2)CC1`, the figure is 0.9%.
As for `COc1ccc(CCNC(=O)c2ccccc2NC(=O)c2ccco2)cc1OC`, the figure is -1.7%; as for `COC(=O)c1ccc(CSc2nc3ccccc3c(=O)n2-c2ccccc2)o1`, -0.9%; as for `CCC(C#CCN1CCCCC1)(CC)OCCC#N`, 25.8%.
Take `CC12Cc3ccc4ccccc4c3C=C1C[N+](C)(C)C2` (stereo not drawn): the inhibition is -0.3%.
With `O=C1C=C(N2CCN(C(=O)c3ccccc3)CC2)C2(CCCCC2)O1` the figure was -4.4%; with `CCCS(=O)(=O)N1CCCC(C(=O)NCCN(Cc2ccccc2)C(C)C)C1` (stereo not drawn), -0.7%; with `Cc1cnc(NC(=O)c2ccc3c(c2)C(=O)N(Cc2ccco2)C3=O)s1`, -1.3%.
With `Cn1cnnc1Sc1cc(N2CCN(S(=O)(=O)c3ccc(Cl)c(Cl)c3)CC2)ccc1[N+](=O)[O-]` the figure was 0.3%; with `O=C(CSc1nnc(-c2cccs2)n1-c1ccccc1)Nc1ccccc1`, 22.8%; with `COC(=O)c1cc(NC(=O)CN(c2ccc3c(c2)OCO3)S(C)(=O)=O)ccc1Cl`, 1.7%.
As for `Oc1ccccc1N=Nc1nc(-c2ccccc2)c(-c2ccccc2)[nH]1`, the figure is -2.4%; as for `Cc1csc(NC(=O)Cc2coc3cc(C)c(C(C)C)cc23)n1`, -2.3%; as for `c1nnnn1C12CC3CC(CC(C3)C1)C2`, 3.1%.
Consider `O=C(CSc1ccccn1)N1CCN(C(=O)CSc2ccccn2)CC1`, for which the inhibition was 0.4%.
As for `CCN(CC)C(=O)CSc1nc2ccccc2c(=O)[nH]1`, the figure is 0.4%; as for `O=C(COc1ccc(F)cc1)c1ccc2c(c1)CCCC2`, -2.8%; as for `Cc1cc(NC(=O)c2cccc3ccccc23)cc(C)c1OCC(=O)N1CCOCC1`, -2.8%.
As to `CN1CCN(c2nc(-c3ccccc3)nc3c2oc2ccccc23)CC1`, the inhibition was 1.5%.
For the compound `Cc1cccc(N2CCN(CC(=O)Nc3ccc(-n4cnnn4)cc3)CC2)c1C`, the inhibition was -0.6%.
Consider `CN1CCN(C(=O)c2ccc3c(c2)NC(=O)C(N2CCOCC2)S3)CC1` (stereo not drawn), for which the inhibition is 3.1%.
With `CN(C)c1nc(SCc2ccccc2Cl)nc2c1CCCC2` the figure was -0.7%; with `CO/N=C/C(=N\Nc1ccc(OC)cc1)C(=O)c1ccc(OC)cc1`, 0.7%; with `COCCNc1nc2ccccc2nc1NS(=O)(=O)c1ccc(C)cc1C`, 2.3%.
As for `O=C(/C=N/O)Nc1ccc(F)cc1`, the figure is -2.8%; as for `Cc1cccc(/C(N)=N/OC(=O)CCCN2C(=O)c3ccccc3C2=O)c1`, 1.9%; as for `Cc1cc2c(cc1C)NC(c1nc3ccccc3[nH]1)C1=C(CC(C)(C)CC1=O)N2` (stereo not drawn), -3.1%.
For `CC(NC(=O)NCCCC(=O)O)(C(F)(F)F)C(F)(F)F`, the inhibition is 2%.
Take `Cc1ccccc1OCC(=O)Nc1cccc(NC(=O)c2ccco2)c1`: the inhibition was 1.8%.
As for `CN1CC(=O)NC1=NC(=O)c1ccc(Cl)c(S(=O)(=O)N2CCCCCC2)c1`, the figure is -1.1%.
As for `Cc1cc2ccccc2nc1SCC(=O)N1c2ccccc2CC1C` (stereo not drawn), the figure is -0.9%.
Regarding `O=C(CN1CCN(c2cccc(C(F)(F)F)c2)CC1)Nc1cccc(C(F)(F)F)c1`, the inhibition was -3.2%.
With `CCCc1nc2ccccc2c(=O)n1/N=C/c1ccccc1O` the figure was -1.9%; with `CCOc1c(Cl)cc(C(=O)Nc2ccccc2-c2ccccc2)cc1Cl`, -0.6%.
With `[O-]C1=N/[N+](=C/c2ccccc2Cl)CC1` the figure was -2.2%; with `Cc1nn(C)cc1CNC(=O)CCC(=O)O`, 5.3%; with `Cc1ccc(Cl)cc1NC(=O)CSC(N)=O`, -3%.
With `COc1cccc(C(C(=O)NCc2ccco2)N(Cc2ccco2)C(=O)Cn2nnc3ccccc32)c1` (stereo not drawn) the figure was -3.7%; with `COC(=O)C1=CN(CCCN2CCCC2=O)C=C(C(=O)OC)C1c1ccccc1C(F)(F)F`, 3.5%.
On to `N/C(=N\OS(=O)(=O)c1ccccc1)c1ccncc1`, for which the inhibition is -2.3%.
With `O=c1cc(N2CCc3ccccc3C2)[nH]c(=O)n1C1CCCCC1` the figure was 8.4%.
